RTF Ca sens inh = cardiac RTF calcium desensitization; P19429+P45379; IANBD-labeled cardiac RTF, Ca2+ fluorescence; inhibition, % at 7.15 µM; actives 0.12% (n = 340,000);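 active = inhibition above the mean inhibition of all tested compounds plus 3 SD, cut at about 17% in these data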;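 also: assay run at fixed EC70 calcium of 1.6 mM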
GLD-1 RNA inh = GLD-1-TGE RNA interaction inhibition (C. elegans) | actives 0.44% (n = 320,000) | inhibition, % at 5.96 µM | AID 2280 | purified GLD-1 + fluorescein TGE RNA, fluorescence polarization;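 active = percent inhibition above a per-plate cutoff, the plate mean of test compounds plus 3 SD, cut at about 30% in these data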
eLon inh = inhibits E. coli Lon protease; P0A9M0; purified E. coli Lon protease, fluorescence polarization; inhibition, % at 7.94 µM; actives 0.42% (n = 360,000); in the data active = inhibition above about 13%, passing the limit was not always enough
cardiac RTF act = increases calcium sensitivity of human cardiac regulated thin filaments | activation, % at 7.2 µM | P19429+P45379 | IANBD-labeled TnC RTF fluorescence at EC20 calcium; 0% EC20 calcium, 100% full calcium | AID 493008 | actives 0.24% (n = 340,000);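 active = activation above the mean over all tested compounds plus 3 SD, cut at about 30% in these data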;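 also: rise in fluorescence read as greater calcium sensitivity of cardiac thin filaments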
BCLXL inh = Bcl-xL (human) inhibition. AID 2129. Q07817. GST-Bcl-xL / FITC-Bim BH3 peptide fluorescence polarization. inhibition, % at 10.9 µM. actives 0.7% (n = 320,000);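 active = inhibition above the mean of all tested compounds plus 3 SD, cutoff set per campaign, cut at about 30% in these data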;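 also: inhibitors lower millipolarization by displacing the labeled peptide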
Target sequence (Q07817 whole entry, looked up): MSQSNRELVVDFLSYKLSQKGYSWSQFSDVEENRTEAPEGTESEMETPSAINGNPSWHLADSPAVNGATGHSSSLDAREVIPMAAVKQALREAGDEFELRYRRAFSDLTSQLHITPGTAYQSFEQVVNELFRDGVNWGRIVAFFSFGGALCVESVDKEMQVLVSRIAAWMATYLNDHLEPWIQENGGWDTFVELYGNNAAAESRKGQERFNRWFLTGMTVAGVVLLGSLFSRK
RTF inh confirm = confirmation of inhibitors of cardiac thin filament calcium sensitivity | shares compounds with RTF Ca sens inh | reconstituted cardiac thin filaments, calcium sensitivity fluorescence | inhibition, % at 7.15 µM | actives 8% (n = 360); in the data active = inhibition above about 18%
Hits are given with their value; - = inactive; . = no result given. A selection: hits, their analogues and other compounds. The true share with any hit is near 1.2%.

SMILES | RTF Ca sens inh | GLD-1 RNA inh | eLon inh | cardiac RTF act | BCLXL inh | RTF inh confirm
CC1(C)CC(=O)C(Sc2ccccc2)=C(O)C1 | 56 | - | - | - | - | -
COC(=O)C1=C(C)NC(C)=C(C(=O)OCC2CCCO2)C1c1ccc(Cl)c([N+](=O)[O-])c1 (stereo not given) | - | - | - | - | - | .
O=C(O)C1Nc2c(Cl)cc(Cl)cc2C2C=CCC12 (stereo not given) | 55 | - | - | - | 85 | -
CN1C(=O)CSC1=Nc1cccc(C(=O)O)c1 | - | - | - | - | - | .
CCCCC(=O)OCC(=O)C1(O)Cc2c(O)c3c(c(O)c2C(OC2CC(NC(=O)C(F)(F)F)C(O)C(C)O2)C1)C(=O)c1c(OC)cccc1C3=O (stereo not given) | - | . | - | - | . | .
CC1(C)CC(=O)C2=C(C1)OC1=C(C(=O)CC(C)(C)C1)C2c1ccccc1Cl | . | . | - | . | . | .
Cc1ccc(NC(=O)COC(=O)/C=C/c2cccc(Cl)c2)cc1S(=O)(=O)N1CCOCC1 | 22 | - | - | - | - | -
NS(=O)(=O)c1cc(C(=O)O)cc(N2CCCC2)c1Oc1ccccc1 | 19 | - | - | - | - | -
O=C(CN1C(=O)/C(=C2\SC(=S)N(CCS(=O)(=O)O)C2=O)c2ccccc21)Nc1cccc(Br)c1 | 30 | - | - | - | - | -
Cc1ccc(C(=O)COc2nc(C)nc3ccccc23)cc1 | - | - | - | - | - | .
COc1ccc(NC(=S)N(Cc2ccccn2)Cc2ccccc2Cl)cc1 | 17 | - | - | - | - | -
CCOC(=O)c1cccc(NC(=O)c2cccnc2)c1 | - | - | - | - | - | .
CCOC(=O)Cn1nc(C)cc1NC(=O)c1cccnc1 | 21 | - | - | - | - | -
Cc1cc2nc(/C=C/c3nc4cc(C)c(C)cc4[nH]3)[nH]c2cc1C | - | - | - | - | - | .
Cc1oc(/N=C/c2ccccc2O)c(C#N)c1C | - | - | - | - | - | .
O=C(O)C1Nc2ccc(Br)cc2C2C=CCC12 (stereo not given) | 60 | - | - | - | 79 | -
c1ccc(-c2noc(C34CC5CC(CC(C5)C3)C4)n2)nc1 | 18 | - | - | - | - | -
O=S(=O)(O)c1ccc(O)c2cc(Nc3ccccc3)ccc12 | 105 | . | - | - | . | 50
CCOC(=O)c1ccc(NC(=S)N(CCCN2CCN(CC)CC2)Cc2cccs2)cc1 | 17 | - | - | - | - | -
O=S(=O)(O)c1cc(O)c2ccc(Nc3ccccc3)cc2c1 | 33 | . | - | - | . | -
c1coc(CNc2c3c(nc4ncnn24)CCC3)c1 | - | - | - | - | - | .
CCCc1c(O)nc(SC2CC(=O)N(c3ccc(OC)cc3)C2=O)[nH]c1=O (stereo not given) | 17 | - | - | - | - | -
COc1ccccc1CCNC(=O)C(=O)NCC1OCCN1S(=O)(=O)c1ccc(F)cc1 (stereo not given) | - | - | - | - | - | .
CN[C@H](CC(=O)O)C(=O)O | 18 | - | - | - | - | -
O=C(N/C(=C/c1cccc(Br)c1)C(=O)N1CCCCC1)c1ccco1 | . | . | - | . | . | .
SMILES | RTF Ca sens inh | GLD-1 RNA inh | eLon inh | cardiac RTF act | BCLXL inh | RTF inh confirm
CN(N)C(=S)Nc1ccc(Cl)cc1 | 18 | - | - | - | - | -
Nc1c(C(=O)N/N=C/c2cccnc2)oc2nc(-c3ccccc3)cc(-c3ccco3)c12 | . | - | - | . | - | .
CCCc1c(O)c2ccccc2n(-c2ccccc2)c1=O | - | - | - | - | - | .
Oc1cccc(/C=N/NC(=S)Nc2cccnc2)c1O | - | - | - | - | - | .
Cc1nonc1NC(=O)c1ccc(Cl)c(S(=O)(=O)N2CCCCC2)c1 | - | - | - | - | - | .
CCCS(=O)(=O)N1CCC(C(=O)NCCCN2CCCC2=O)CC1 | 19 | - | - | - | - | -
CC(=O)c1ccc(NC(=O)c2noc(C(C)C)c2[N+](=O)[O-])cc1 | 188 | - | - | - | - | -
CCOC(=O)C1=C(C)N(Cc2ccc(C(=O)O)cc2)C(=O)NC1c1ccc([N+](=O)[O-])cc1 (stereo not given) | 18 | - | - | - | - | -
COc1ccc(CCn2c(N)c(C(=O)NCc3ccco3)c3nc4ccccc4nc32)cc1 | - | - | - | - | - | .
CC/C(=C(\c1ccc(O)cc1)c1ccc(OCCN(C)C)cc1)c1ccccc1 | 18 | - | - | - | - | -
COc1ccccc1Nc1ccc2c(O)cc(S(=O)(=O)O)cc2c1 | 18 | . | - | - | . | -
N#Cc1cc2c(nc1SCc1ccccc1)CCCC2=O | 20 | - | - | - | - | -
CCN1/C(=C/c2ccc3ccccc3[n+]2CC)C=Cc2ccccc21 | 17 | - | - | - | - | -
